The values below come from PubChem BioAssay (NCATS).

Records with an inconclusive call do not appear. Activity calls are given as the source filed them. Unless noted, the call rests on the fitted dose curve; in most records, active means well fitted curve in the direction sought with a large enough effect; inconclusive means small, poorly fitted or top-dose-only effect, or another doubt; inactive means no such curve, though single readings can be large; an effect the other way counts as inactive or inconclusive.

Experiment [1] is described as follows: Cytometric Cell-Based qHTS for Inhibitors of the mTORC1 Signaling Pathway in MEF (Tsc2-/-, p53-/-) Cells (AID 2660).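 Further: percent of cells above a phospho-rpS6 to PI ratio cutoff in each well; series mostly up to about 38 µM.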 Summed up: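 Tsc2-/-, p53-/- MEFs (empty vector) exposed to compound 24 h at 37 C, fixed, stained with Alexa-488 anti-phospho-rpS6 Ser235/236 and propidium iodide. Acumen laser scanning; phospho-S6/PI ratio thresholded against 7.5 nM rapamycin, reported as % positive cells.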
(In general: In qHTS, concentration-response curves come from the screen itself.)

Experiment [2] can be described thus: High Content Imaging Cell-Based qHTS for Inhibitors of the mTORC1 Signaling Pathway in MEF (Tsc2-/-, p53-/-) Cells (AID 2666).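 Further: percent of cells scored positive for phospho-rpS6 Ser235/236 immunostaining by imaging.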 Summed up: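 MEF Tsc2-/- p53-/- (empty vector), DMEM/10% FBS; cpd 24 h 37 °C; PFA fix, Alexa-488 p-rpS6 S235/236 Ab, Hoechst; imaged; rapamycin-defined inhibition; % positive cells/well.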
The nature of experiment [3]: High Content Imaging Cell-Based qHTS for Inhibitors of the mTORC1 Signaling Pathway in MEF Cells (AID 2667).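 Further: Tsc2-/- p53-/- MEFs stably re-expressing wild-type Tsc2 exposed 24 h; series mostly up to about 38 µM.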 Summed up:
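Read-out is the share of phospho-rpS6-positive cells per well, from Hoechst-normalized Alexa-488 Ser235/236 staining imaged on IN Cell. Cells: WT Tsc2-expressing Tsc2-/-, p53-/- MEFs exposed to compound for 24 hrs.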

A short description of experiment [4]: Cytometry Cell-Based qHTS for Inhibitors of the mTORC1 Signaling Pathway in MEF cells (AID 2668).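 Further: Tsc2-/- p53-/- mouse embryonic fibroblasts stably re-expressing wild-type Tsc2; percent cells positive for phospho-rpS6 Ser235/236 relative to propidium iodide stain; series mostly up to about 38 µM.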 Summed up: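 WT MEFs (Tsc2-/-, p53-/- stably re-expressing WT Tsc2) in DMEM + 10% FBS received compounds 24 hrs after plating, for 24 hrs at 37 degree Celsius. Fixed cells stained with Alexa-488 anti-phospho-rpS6 Ser235/236 and propidium iodide; laser-scanning cytometry read-out.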

Experiment [5] deals with Ubiquitin carboxyl-terminal hydrolase 2 (Homo sapiens) (UniProt O75604). As to the kind of experiment: qHTS Validation Assay for Inhibitors of Ubiquitin-specific Protease USP2a Using CHOP2 as the Reporter (AID 463106). Summed up:
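Fluorescence read-out at Ex 485nm/Em 531nm after 60min RT, following addition of 25nM Ub-CHOP2 plus 25nM reporter substrate to USP2 core (10nM) pretreated 30min with compound. Data normalized to NEM full inhibition; concentration-response curves fitted.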

Experiment [6] deals with DNA polymerase III PolC-type (Bacillus subtilis (strain 168)) (UniProt P13267). In words: qHTS Validation Assay for the Inhibitors of DNA Replication in Gram-Positive Bacteria (AID 485295). Further: potency means the concentration at half of the fitted maximal effect. Summed up:
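Reconstituted B. subtilis holoenzyme (Pol III, beta clamp, SSB, primase) was preincubated with compound at room temperature, then given single-stranded circular M13Gori plus dNTPs and NTPs. EDTA-containing PicoGreen stopped the reaction, and dsDNA product was read by fluorescence.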

Experiment [7] deals with Tumor susceptibility gene 101 protein (Homo sapiens) (UniProt Q99816). As to the kind of experiment: qHTS Validation Assay for Iinhibitors of HIV-1 Budding by Blocking the Interaction of PTAP/TSG101 (AID 485342; calls by dose curve). Summed up: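 Tsg101 binding domain (10 uM final) in pH 7.5 HEPES/NaCl/Tween 20/EDTA/TCEP buffer was mixed with pin-transferred compounds, then FITC-labeled PTAP peptide (50 nM final) was added; after 20 min at r.t., fluorescence polarization was read.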

A short description of experiment [8]: qHTS Validation Assay to Find Inhibitors of Chronic Active B-Cell Receptor Signaling (AID 485345; active means well fitted curve in the direction sought with a large enough effect in the main read-out, with a control signal flat, not every such curve was filed as active). Summed up:
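TMD8 ABC-DLBCL cells stably carrying doxycycline-inducible IkappaBalpha–green luciferase fusion plus unfused red luciferase; compounds 46 uM to 3 nM, 4 h at 37C with doxycycline. Corrected green/red luminescence ratio normalized to 10 uM MG-132 and basal cell wells; curves fitted.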

Experiment [9] deals with Beta-2 adrenergic receptor (Homo sapiens) (UniProt P07550). In words: qHTS validation assay of beta-arrestin-biased ligands of beta2-adrenergic receptor (AID 485366). Summed up: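 qHTS, Tango cells, 1500 cells/well, DMEM + 1% FBS. Cpd 18 hr at 37 degrees C. Luciferin/ATP/CoA detection mix, 15 min RT, luminescence read. %Activity from corrected signal; CRC fit, curve class.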

Experiment [10] concerns the target Ferritin light chain (Equus caballus) (UniProt P02791). In words: qHTS Validation Assay for Identification of Novel General Anesthetics (AID 2323). Further: series mostly up to about 77 µM. Summed up:
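Competitive displacement of profluorescent 1-aminoanthracene (1-AMA, 50% saturated solution in PBS) from 10 uM horse-spleen apoferritin. Compounds incubated 10 min at room temperature; fluorescence read at 380 nm excitation/535 nm emission, normalized to free 1-AMA and complex, fitted with four-parameter Hill equation.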

For experiment [11], the target named is ATP-dependent DNA helicase Q1 (Homo sapiens) (UniProt P46063). As to the kind of experiment: qHTS Validation Assay for Inhibitors of RecQ-Like Dna Helicase 1 (RECQ1) (AID 2353). Summed up: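 RECQ1T1 50 nM; forked duplex (20 bp + 30-nt ss tails) 200 nM, ATP 2 mM final; pH 8.0, 2 mM MgCl2, 2.5 ug/ml poly(dI-dC); 15 min compound preincubation; discontinuous kinetic read over 2 h at RT.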

Experiment [12] concerns the target RecQ-like DNA helicase BLM (Homo sapiens) (UniProt P54132). In words: qHTS Validation Assay for Inhibitors of Bloom's syndrome helicase (BLM) (AID 2364). Summed up:
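50 nM BLM preincubated 15 min at room temperature with compound in pH 8.0 Tris buffer containing 2.5 ug/ml poly(dI-dC); started with 200 nM TAMRA/BHQ-2 forked duplex and 2 mM ATP (final). Unwinding read as TAMRA fluorescence increase, two reads 2 h apart.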

Experiment [13] is described as follows: Validation screen for small molecules that induce DNA re-replication in MCF 10A normal breast cells (AID 463097). Further: nearly all actives have a fitted effect of over 60% in size. Summed up:
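Readout: Hoechst nuclear fluorescence intensity, 405 ex / 500-530 em, by scanning plate imager; re-replication scored as increase in nuclei with elevated DNA content. Cells exposed to compound 48 hr, 37 C, 5% CO2 beforehand.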

Experiment [14] in a line: qHTS for differential inhibitors of proliferation of Plasmodium falciparum line W2 (AID 1883).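 Further: parasites grown with compound for 72 h before lysis and staining.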 Further: potency means the concentration at half of the fitted maximal effect. The settings on record: Potency: Plasmodium falciparum W2 proliferation inhibition.
Experiment [15] is described as follows: qHTS for differential inhibitors of proliferation of Plasmodium falciparum line HB3 (AID 1886).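 Further: parasites grown with compound for 72 h before SYBR Green readout.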 Further: potency means the concentration at half of the fitted maximal effect. The following applies: Potency: Plasmodium falciparum HB3 proliferation inhibition.
The nature of experiment [16]: qHTS Assay for Modulators of Human Peripheral Myelin Protein 22 (PMP22) Expression/Activity (AID 1967; active means well fitted curve in the direction sought with a large enough effect in the signal ratio; the % refers to the signal ratio). Summed up:
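MSC80 mouse Schwann cells stably carrying Pmp22 promoter–green click beetle luciferase plus EF-alpha–red luciferase control were dosed for 24h at 37 °C. Dual-colour luminescence was filter-overlap corrected; %Activity came from green/red ratio versus untreated cells.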

Ferritin light chain (Equus caballus), sequence (P02791 2-175 limits assumed): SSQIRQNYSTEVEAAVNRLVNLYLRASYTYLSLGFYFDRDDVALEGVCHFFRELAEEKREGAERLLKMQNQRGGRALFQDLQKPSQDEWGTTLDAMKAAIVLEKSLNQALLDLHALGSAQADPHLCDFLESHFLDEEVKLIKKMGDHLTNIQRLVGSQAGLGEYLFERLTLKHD
Ubiquitin carboxyl-terminal hydrolase 2 (Homo sapiens), sequence (O75604 whole entry, looked up): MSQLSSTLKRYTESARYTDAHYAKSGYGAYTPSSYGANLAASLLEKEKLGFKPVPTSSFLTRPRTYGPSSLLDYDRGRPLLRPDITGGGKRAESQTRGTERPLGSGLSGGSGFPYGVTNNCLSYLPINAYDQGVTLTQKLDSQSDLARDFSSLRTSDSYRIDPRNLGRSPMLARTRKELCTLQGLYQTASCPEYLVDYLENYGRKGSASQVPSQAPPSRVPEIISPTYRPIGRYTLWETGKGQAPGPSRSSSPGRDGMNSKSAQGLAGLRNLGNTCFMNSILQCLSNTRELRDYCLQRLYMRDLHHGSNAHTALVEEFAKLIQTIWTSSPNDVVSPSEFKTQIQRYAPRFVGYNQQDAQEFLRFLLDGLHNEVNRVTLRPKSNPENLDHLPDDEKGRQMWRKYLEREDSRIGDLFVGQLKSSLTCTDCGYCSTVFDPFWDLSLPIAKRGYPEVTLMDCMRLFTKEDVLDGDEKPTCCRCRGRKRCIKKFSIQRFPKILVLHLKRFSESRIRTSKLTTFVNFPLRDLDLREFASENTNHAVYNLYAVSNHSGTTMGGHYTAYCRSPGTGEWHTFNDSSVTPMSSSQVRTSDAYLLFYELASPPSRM
ATP-dependent DNA helicase Q1 (Homo sapiens), sequence (P46063 whole entry, looked up): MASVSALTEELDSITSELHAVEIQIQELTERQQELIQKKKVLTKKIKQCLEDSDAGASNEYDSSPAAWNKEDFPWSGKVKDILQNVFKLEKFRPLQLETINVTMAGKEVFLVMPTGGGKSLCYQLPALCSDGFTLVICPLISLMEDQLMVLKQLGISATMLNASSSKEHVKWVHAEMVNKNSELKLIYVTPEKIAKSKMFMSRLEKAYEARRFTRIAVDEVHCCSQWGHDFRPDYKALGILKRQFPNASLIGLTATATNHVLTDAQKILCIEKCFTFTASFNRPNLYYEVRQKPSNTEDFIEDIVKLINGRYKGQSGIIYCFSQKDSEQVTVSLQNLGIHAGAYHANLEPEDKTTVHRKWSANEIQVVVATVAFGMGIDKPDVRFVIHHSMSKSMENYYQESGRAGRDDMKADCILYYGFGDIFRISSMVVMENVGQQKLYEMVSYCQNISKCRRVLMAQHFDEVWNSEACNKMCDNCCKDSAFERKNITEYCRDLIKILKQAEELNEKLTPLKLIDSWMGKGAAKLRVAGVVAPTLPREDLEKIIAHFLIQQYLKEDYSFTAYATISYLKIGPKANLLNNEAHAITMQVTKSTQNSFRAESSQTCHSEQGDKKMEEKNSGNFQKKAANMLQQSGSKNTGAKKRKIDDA
DNA polymerase III PolC-type (Bacillus subtilis (strain 168)), sequence (P13267 whole entry, looked up): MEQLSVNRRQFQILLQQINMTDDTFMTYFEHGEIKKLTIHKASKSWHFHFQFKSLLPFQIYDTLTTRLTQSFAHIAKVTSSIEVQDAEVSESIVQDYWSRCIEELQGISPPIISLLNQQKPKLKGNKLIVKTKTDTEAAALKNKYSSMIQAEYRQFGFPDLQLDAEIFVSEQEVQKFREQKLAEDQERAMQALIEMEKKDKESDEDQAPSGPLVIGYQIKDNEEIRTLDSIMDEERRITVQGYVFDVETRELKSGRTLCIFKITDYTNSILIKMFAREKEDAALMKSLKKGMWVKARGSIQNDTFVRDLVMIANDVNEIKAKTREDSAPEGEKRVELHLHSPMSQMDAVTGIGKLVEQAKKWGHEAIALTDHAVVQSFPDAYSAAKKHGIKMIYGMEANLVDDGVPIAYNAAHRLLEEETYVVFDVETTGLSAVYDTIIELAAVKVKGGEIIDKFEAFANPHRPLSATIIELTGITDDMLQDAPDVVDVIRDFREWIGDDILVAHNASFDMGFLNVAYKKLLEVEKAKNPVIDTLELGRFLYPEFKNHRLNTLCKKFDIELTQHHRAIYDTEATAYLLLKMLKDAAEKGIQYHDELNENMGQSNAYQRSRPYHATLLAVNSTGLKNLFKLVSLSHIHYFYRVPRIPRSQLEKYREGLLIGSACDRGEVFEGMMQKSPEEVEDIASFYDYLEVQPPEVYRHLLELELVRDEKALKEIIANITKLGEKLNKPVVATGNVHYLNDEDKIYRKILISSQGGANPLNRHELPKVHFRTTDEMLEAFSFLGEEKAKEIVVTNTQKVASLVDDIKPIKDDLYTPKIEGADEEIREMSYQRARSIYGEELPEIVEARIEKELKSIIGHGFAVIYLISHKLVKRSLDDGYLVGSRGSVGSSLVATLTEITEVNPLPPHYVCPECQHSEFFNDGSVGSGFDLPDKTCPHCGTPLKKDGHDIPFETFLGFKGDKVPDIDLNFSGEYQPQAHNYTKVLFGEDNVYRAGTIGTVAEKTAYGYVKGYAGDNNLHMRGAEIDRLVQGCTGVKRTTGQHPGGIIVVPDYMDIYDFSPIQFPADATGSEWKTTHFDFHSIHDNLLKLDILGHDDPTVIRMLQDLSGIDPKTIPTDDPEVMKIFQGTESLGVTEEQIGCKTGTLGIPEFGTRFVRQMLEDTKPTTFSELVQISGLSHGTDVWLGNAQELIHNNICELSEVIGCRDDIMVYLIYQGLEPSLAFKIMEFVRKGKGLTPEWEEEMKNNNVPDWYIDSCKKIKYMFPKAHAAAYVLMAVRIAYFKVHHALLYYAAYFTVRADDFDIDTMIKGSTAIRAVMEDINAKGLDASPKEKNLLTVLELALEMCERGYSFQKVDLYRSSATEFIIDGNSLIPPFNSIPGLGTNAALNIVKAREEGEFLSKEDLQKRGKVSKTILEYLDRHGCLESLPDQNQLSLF
Beta-2 adrenergic receptor (Homo sapiens), sequence (P07550 whole entry, looked up): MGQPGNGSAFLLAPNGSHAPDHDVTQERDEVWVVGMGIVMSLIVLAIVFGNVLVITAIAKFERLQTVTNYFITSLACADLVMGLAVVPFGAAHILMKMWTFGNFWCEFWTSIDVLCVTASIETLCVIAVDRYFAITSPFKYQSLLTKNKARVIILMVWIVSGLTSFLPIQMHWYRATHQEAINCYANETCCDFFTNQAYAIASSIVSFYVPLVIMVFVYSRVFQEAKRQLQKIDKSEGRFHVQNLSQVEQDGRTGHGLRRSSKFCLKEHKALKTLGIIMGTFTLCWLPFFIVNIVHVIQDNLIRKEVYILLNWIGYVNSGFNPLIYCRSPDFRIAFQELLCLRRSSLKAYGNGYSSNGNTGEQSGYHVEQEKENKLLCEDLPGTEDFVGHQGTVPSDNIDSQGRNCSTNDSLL
Tumor susceptibility gene 101 protein (Homo sapiens), sequence (Q99816 whole entry, looked up, the tested form may be a part): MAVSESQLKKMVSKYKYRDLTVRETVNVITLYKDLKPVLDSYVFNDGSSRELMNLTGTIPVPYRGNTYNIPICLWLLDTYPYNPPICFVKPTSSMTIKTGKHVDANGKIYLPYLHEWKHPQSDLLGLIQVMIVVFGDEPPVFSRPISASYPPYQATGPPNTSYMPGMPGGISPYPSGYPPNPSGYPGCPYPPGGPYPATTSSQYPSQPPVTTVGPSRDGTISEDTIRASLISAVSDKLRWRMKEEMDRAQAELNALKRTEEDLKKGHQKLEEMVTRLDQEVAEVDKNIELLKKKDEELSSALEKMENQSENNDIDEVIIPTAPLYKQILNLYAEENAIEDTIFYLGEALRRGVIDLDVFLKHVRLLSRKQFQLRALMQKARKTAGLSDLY

In the case of `Nc1nc2c(nc(Br)n2C2OC3COP(=O)(O)O[C@@H]3C2O)c(=O)[nH]1` (some centres undefined), the result in experiment [1], in [7], in experiment [8] and in experiment [9] was inactive. In addition, the Potency entry in experiment [2], in experiment [3], in [4], in experiment [5] and in experiment [6] was “inactive” in each case.

On to `S=C(S)N1CCCC1`, for which the Potency entry in experiment [10], in experiment [11], in [12], in [5] and in [6] was “inactive” throughout. The outcome in experiment [7] and in experiment [8] was inactive.

For `CCCCCCCCCC[Si](C)(C)CCC(=O)NC(Cc1ccc(C)cc1)c1ccccc1` (centres undefined), the Potency entry in [11], in [2], in experiment [4], in [13], in experiment [5] and in experiment [6] was “inactive” throughout. The result in experiment [1], in experiment [7] and in experiment [9] was inactive.

As to `O=C1Nc2ccc(I)cc2/C1=C/c1cc(Br)c(O)c(Br)c1`, the Potency was 15.8 µM (active) in experiment [14], 10 µM (active) in experiment [15] and 21.2 µM (active) in experiment [6]. The Potency entry in experiment [11], in experiment [2] and in [3] was “inactive” in each case. Moreover, the result in experiment [7] and in experiment [9] was inactive.

For `COc1ccccc1N1CCN(CCN(C(=O)c2ccc(F)cc2)c2ccccn2)CC1`, the Potency in experiment [14] is 8.91 µM (active). In addition, the Potency result in experiment [10], in experiment [2], in [3], in [13], in experiment [5] and in experiment [6] was “inactive” in each case. For the same molecule, the result in [7] and in experiment [8] was inactive.

As for `COC(=O)C1=C(C)NC(C)=C([N+](=O)[O-])C1c1ccccc1C(F)(F)F` (centres undefined), in [14], the Potency was 12.6 µM (active). Moreover, the Potency result in experiment [11], in experiment [2], in [4], in experiment [13], in experiment [5] and in experiment [6] was “inactive” each time. The molecule was classed as inactive in [1], in [7], in experiment [8] and in experiment [9].

On to `N=S(=O)(O)Cc1noc2ccccc12`, for which the Potency result in [15], in [11], in experiment [3], in [4], in [13] and in experiment [5] was “inactive” throughout. Besides, in experiment [6], the Potency entry is “inactive”. In addition, the result in experiment [16], in experiment [1], in [7], in [8] and in [9] was inactive.

Regarding `Nc1nc2ccc(Cl)cc2c2nc(-c3ccco3)nn12`, the Potency entry in experiment [11], in experiment [12], in experiment [2], in experiment [5] and in [6] was “inactive” each time. For the same molecule, the molecule was classed as inactive in experiment [7] and in experiment [9].

For `O=c1ccc2c(OCCCCc3ccccc3)c3ccoc3cc2o1`, in experiment [14], the Potency was 10 µM (active). Moreover, the Potency entry in [10], in [11], in [2], in experiment [3], in experiment [4] and in experiment [13] was “inactive” in each case. The Potency result in experiment [5] and in experiment [6] was “inactive” each time. Moreover, the outcome in experiment [1], in experiment [7] and in experiment [9] was inactive.

Consider `CC(/C=C/c1cccc(Oc2ccc(F)cc2)c1)N(O)C(N)=O` (centres undefined), for which, in [14], the Potency was 10 µM (active). Also, the Potency entry in experiment [11], in experiment [2], in experiment [3], in experiment [4], in experiment [13] and in experiment [5] was “inactive” each time. Also, the Potency result in experiment [6] is “inactive”. Moreover, the molecule was called inactive in experiment [1], in [7], in experiment [8] and in experiment [9].

Regarding `c1ccc(C(NCc2cccnc2)(c2ccccc2)c2ccccc2)cc1`, the molecule was called inactive in experiment [1] and in [7]. Also, the Potency result in experiment [2], in experiment [3], in [4], in experiment [5] and in [6] was “inactive” each time.

Turning to `CC#CCOC(=O)c1c(C)nc2sc3c(c2c1N)CCC(O)C3` (centres undefined), the Potency result in experiment [15], in experiment [11], in experiment [2], in experiment [3], in experiment [4] and in experiment [5] was “inactive” in each case. The Potency result in [6] is “inactive”. In addition, the molecule was classed as inactive in experiment [1], in [7], in [8] and in experiment [9].

Turning to `CC(C)(C)NCC(O)COc1cccc2[nH]c(=O)[nH]c12` (centres undefined), the Potency entry in experiment [14], in experiment [15], in experiment [11], in experiment [3], in experiment [13] and in experiment [5] was “inactive” each time. Moreover, the Potency result in experiment [6] is “inactive”. Also, the outcome in [7] was inactive.

Regarding `CC(C)(C)c1ccc(/C=C/C(=O)Nc2ccc3c(c2)OCCO3)cc1`, the outcome in experiment [1], in experiment [7] and in experiment [9] was inactive. In addition, the Potency entry in experiment [2], in [3], in [5] and in experiment [6] was “inactive” throughout.
